Drawing on PubChem BioAssay (NCI), this text covers growth for eight compounds.

SMILES strings stand for the structures. Compounds without any hit were thinned out: in the full panel of roughly 83,000, 20% have a hit.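 Compound tested at a single concentration for 48 hours in 96-well plates; a percent growth value below 10 was scored as active.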 A number with no mark means an inactive call. The source made the active and inactive calls.

Holding throughout (assay): NCI-60 one-dose screen, 48 h (100 = growth as untreated, 0 = no growth, -100 = all killed)
For one experiment, the system named is NCI-H23 lung. Particulars: 10 µM unless noted.
In another experiment the test system is NCI-H226 lung. The conditions noted are these: 10 µM unless noted.
The next experiment relates to NCI-H322M lung. The conditions noted are these: 10 µM unless noted.
In a further experiment the test system is HOP-62 NSCLC. The conditions noted are these: 10 µM unless noted.
For another experiment, the system named is NCI-H460 lung. Particulars: 10 µM unless noted.
The next experiment concerns HOP-92 NSCLC. The conditions noted are these: 10 µM unless noted.
A further experiment has as its system NCI-H522 lung. Particulars: 10 µM unless noted.
A further experiment deals with A549/ATCC NSCLC. Particulars: 10 µM unless noted.
The next experiment relates to 786-0 renal. Particulars: 10 µM unless noted.
The next experiment has as its system COLO 205 colon. Particulars: 10 µM unless noted.
A further experiment concerns DU-145 prostate. The conditions noted are these: 10 µM unless noted.
In the next experiment the test system is K-562 leukemia. The conditions noted are these: 10 µM unless noted.
The test system of a further experiment is MALME-3M melanoma. Particulars: 10 µM unless noted.
The next experiment has as its system MDA-MB-231 breast. The conditions noted are these: 10 µM unless noted.
The subject of the next experiment is RXF 393 renal. Particulars: 10 µM unless noted.
For another experiment, the system named is SF-268 CNS. The conditions noted are these: 10 µM unless noted.
Another experiment has as its system SF-295 CNS. The conditions noted are these: 10 µM unless noted.
A further experiment relates to SF-539 CNS. Particulars: 10 µM unless noted.
Another experiment relates to UACC-257 melanoma. The conditions noted are these: 10 µM.
A further experiment relates to M14 melanoma. The conditions noted are these: 10 µM unless noted.

In the case of `Cc1ccc(Cn2c(-c3cccs3)nc3ccccc32)cc1`, the growth with NCI-H23 lung was 96.2%; in the experiment with NCI-H226 lung, 77.3%; in the experiment with NCI-H322M lung, 92%; in the experiment with HOP-62 NSCLC, 105%; with NCI-H460 lung, 88%; in the experiment with HOP-92 NSCLC, 72.5%. Besides, the growth was 85.1% in the experiment with NCI-H522 lung; 74.2% in the experiment with A549/ATCC NSCLC; 99% in the experiment on 786-0 renal; 110% with COLO 205 colon; 110% with DU-145 prostate; 5.16% (active) with K-562 leukemia. In addition, the growth was 120% in the experiment with MALME-3M melanoma; 96.2% in the experiment with MDA-MB-231 breast; 92.5% with RXF 393 renal; 104% with SF-268 CNS; 72% with SF-295 CNS; 102% in the experiment with SF-539 CNS. For the same compound, the results for the growth in the experiment with UACC-257 melanoma and with M14 melanoma were 89.9% and 107%, respectively.
Turning to `COc1cc(-c2cc(/C=C3\CCCCC3=O)[nH]n2)cc(OC)c1OC`, the growth is 95.5% in the experiment on NCI-H23 lung; 94.6% with NCI-H226 lung; 95.3% in the experiment with NCI-H322M lung; 99.3% in the experiment with HOP-62 NSCLC; 104% in the experiment on NCI-H460 lung; 86.4% in the experiment on HOP-92 NSCLC. Moreover, the growth in the experiment on NCI-H522 lung was 76.9%; in the experiment on A549/ATCC NSCLC, 95.1%; with 786-0 renal it was 98.1%; with COLO 205 colon it was 108%; with DU-145 prostate, 95.4%; in the experiment on K-562 leukemia, 79.4%. The growth was 101% in the experiment on MALME-3M melanoma; 94.6% with MDA-MB-231 breast; 96.1% in the experiment with RXF 393 renal; 96.8% in the experiment on SF-268 CNS; 96.4% in the experiment with SF-295 CNS; 103% in the experiment on SF-539 CNS. In addition, the growth with UACC-257 melanoma was 95%; with M14 melanoma it was 101%.
Consider `COc1ccc(C(=O)c2cc(OC)c(OC)c(OC)c2)cc1/C=C/C(=O)c1ccc2c(c1)OCO2`, for which the growth was -3.44% (active) in the experiment with NCI-H23 lung; 0.564% (active) with NCI-H226 lung; 52.9% in the experiment with NCI-H322M lung; 69.8% in the experiment with HOP-62 NSCLC; 14.6% in the experiment on NCI-H460 lung; 64% in the experiment with HOP-92 NSCLC. Further, the growth is -43% (active) in the experiment with NCI-H522 lung; 53.5% in the experiment with A549/ATCC NSCLC; 29.6% in the experiment on 786-0 renal; 27.9% in the experiment with COLO 205 colon; 33.8% with DU-145 prostate; 12.9% in the experiment on K-562 leukemia. Moreover, the growth was 12.5% in the experiment on MALME-3M melanoma; 11.2% in the experiment with MDA-MB-231 breast; 17.4% with RXF 393 renal; 8.85% (active) in the experiment on SF-268 CNS; 77.3% in the experiment with SF-295 CNS; -33.8% (active) in the experiment with SF-539 CNS. Besides, the growth with UACC-257 melanoma was 51.3%; with M14 melanoma, 25.3%.
Take `CC(C)(C)OC(=O)N[C@@H](Cc1ccccc1)C(=O)N(Cc1ccccc1)C1(C(=O)NCc2ccccc2)CCN(Cc2ccccc2)CC1`: the growth in the experiment with NCI-H23 lung is 49.3%; in the experiment with NCI-H226 lung it was 70%; in the experiment on NCI-H322M lung, 64.3%; in the experiment with HOP-62 NSCLC, 56.2%; in the experiment on NCI-H460 lung, 26.6%; with HOP-92 NSCLC, -8.51% (active). Moreover, the growth in the experiment on NCI-H522 lung is 43.7%; with A549/ATCC NSCLC, 24.8%; with 786-0 renal it was 51.7%; in the experiment with COLO 205 colon it was 16.3%; in the experiment with DU-145 prostate, 75.6%; in the experiment on K-562 leukemia, 11%. Also, the growth in the experiment on MALME-3M melanoma is 25.6%; in the experiment with MDA-MB-231 breast, 22.9%; with RXF 393 renal it was 61.9%; in the experiment with SF-268 CNS, 58.5%; with SF-295 CNS it was 39.2%; in the experiment with SF-539 CNS, 47.2%. The growth in the experiment with UACC-257 melanoma was 24.2%; in the experiment on M14 melanoma, 40.2%.
As for `COc1ccc(Cn2cc(COc3cc(/C=C/C(=O)c4cc(OC)c(OC)c(OC)c4)ccc3OC)nn2)cc1`, the growth in the experiment with NCI-H23 lung was 107%; in the experiment on NCI-H226 lung, 89.4%; in the experiment on NCI-H322M lung, 52.4%; with HOP-62 NSCLC, 19.2%; in the experiment on NCI-H460 lung it was 96.4%; in the experiment with HOP-92 NSCLC it was 45%. Moreover, the growth with NCI-H522 lung is 41.6%; with A549/ATCC NSCLC, 60.1%; in the experiment with 786-0 renal it was 81%; in the experiment with COLO 205 colon, 81.9%; with DU-145 prostate, 88.5%; in the experiment on K-562 leukemia, 12%. For the same compound, the growth is 101% in the experiment with MALME-3M melanoma; 84.9% in the experiment with MDA-MB-231 breast; 90.3% in the experiment with RXF 393 renal; 94.6% in the experiment with SF-268 CNS; 32.2% in the experiment with SF-295 CNS; 49.2% in the experiment on SF-539 CNS. Further, the growth was 96.1% in the experiment with UACC-257 melanoma and 90.9% in the experiment on M14 melanoma.
As to `Cc1cc2c(c(=O)o1)C(c1ccc(OC(=O)N3CCOCC3)cc1)C(C#N)=C(N)O2` (stereo not given), the growth was 97.4% in the experiment on NCI-H23 lung; 104% in the experiment on NCI-H226 lung; 93.1% with NCI-H322M lung; 89.6% in the experiment on HOP-62 NSCLC; 107% in the experiment on NCI-H460 lung; 113% in the experiment on HOP-92 NSCLC. Further, the growth is 98.9% with NCI-H522 lung; 100% with A549/ATCC NSCLC; 99.2% in the experiment on 786-0 renal; 118% with COLO 205 colon; 112% in the experiment with DU-145 prostate; 98.6% in the experiment with K-562 leukemia. Besides, the growth with MALME-3M melanoma was 126%; in the experiment with MDA-MB-231 breast, 116%; in the experiment on RXF 393 renal it was 114%; in the experiment with SF-268 CNS, 114%; with SF-295 CNS, 100%; in the experiment with SF-539 CNS it was 96.5%. Further, the growth with UACC-257 melanoma is 98.2%; in the experiment on M14 melanoma, 110%.
Consider `CN1CCN(c2ccc3cc(-c4nc5ccccc5[nH]4)c(=O)oc3c2)CC1`, for which the growth in the experiment with NCI-H23 lung is 74.5%; in the experiment on NCI-H226 lung, 89%; in the experiment with NCI-H322M lung, 105%; in the experiment with HOP-62 NSCLC, 98%; in the experiment on NCI-H460 lung it was 92.7%; in the experiment with HOP-92 NSCLC, 58.9%. The growth in the experiment with NCI-H522 lung is 94.9%; in the experiment with A549/ATCC NSCLC it was 90.3%; in the experiment with 786-0 renal, 105%; in the experiment on COLO 205 colon it was 92.4%; with DU-145 prostate it was 112%; in the experiment with K-562 leukemia, 43.7%. Besides, the growth was 90.4% in the experiment on MALME-3M melanoma; 80.2% with MDA-MB-231 breast; 108% in the experiment on RXF 393 renal; 105% with SF-268 CNS; 104% with SF-295 CNS; 93.5% in the experiment with SF-539 CNS. Moreover, the growth in the experiment with UACC-257 melanoma was 83.3%; in the experiment on M14 melanoma it was 88.8%.
Turning to `COc1ccc(/C=C/c2nc(N3CCOCC3)c3cc(F)c(F)cc3n2)cc1OC`, the growth was 34.8% in the experiment on NCI-H23 lung; 33.2% with NCI-H226 lung; 70.2% in the experiment with NCI-H322M lung; 86.8% in the experiment with HOP-62 NSCLC; 36.4% in the experiment with NCI-H460 lung; 33.7% in the experiment on HOP-92 NSCLC. For the same compound, the growth was 26% with NCI-H522 lung; 30.9% in the experiment with A549/ATCC NSCLC; 45.4% in the experiment with 786-0 renal; 15.6% with COLO 205 colon; 53.5% in the experiment on DU-145 prostate; 16.4% in the experiment with K-562 leukemia. Further, the growth with MALME-3M melanoma was 42.3%; in the experiment with MDA-MB-231 breast it was 55.4%; in the experiment with RXF 393 renal it was 48.6%; with SF-268 CNS it was 53.5%; in the experiment on SF-295 CNS, 19.3%; in the experiment with SF-539 CNS, 56.8%. The growth with UACC-257 melanoma is 20.5%; in the experiment with M14 melanoma, 28%.
